The target in test [1] is T1, Serine/threonine-protein kinase TAO3 (Homo sapiens) (UniProt Q9H2K8).
T1 sequence (whole entry): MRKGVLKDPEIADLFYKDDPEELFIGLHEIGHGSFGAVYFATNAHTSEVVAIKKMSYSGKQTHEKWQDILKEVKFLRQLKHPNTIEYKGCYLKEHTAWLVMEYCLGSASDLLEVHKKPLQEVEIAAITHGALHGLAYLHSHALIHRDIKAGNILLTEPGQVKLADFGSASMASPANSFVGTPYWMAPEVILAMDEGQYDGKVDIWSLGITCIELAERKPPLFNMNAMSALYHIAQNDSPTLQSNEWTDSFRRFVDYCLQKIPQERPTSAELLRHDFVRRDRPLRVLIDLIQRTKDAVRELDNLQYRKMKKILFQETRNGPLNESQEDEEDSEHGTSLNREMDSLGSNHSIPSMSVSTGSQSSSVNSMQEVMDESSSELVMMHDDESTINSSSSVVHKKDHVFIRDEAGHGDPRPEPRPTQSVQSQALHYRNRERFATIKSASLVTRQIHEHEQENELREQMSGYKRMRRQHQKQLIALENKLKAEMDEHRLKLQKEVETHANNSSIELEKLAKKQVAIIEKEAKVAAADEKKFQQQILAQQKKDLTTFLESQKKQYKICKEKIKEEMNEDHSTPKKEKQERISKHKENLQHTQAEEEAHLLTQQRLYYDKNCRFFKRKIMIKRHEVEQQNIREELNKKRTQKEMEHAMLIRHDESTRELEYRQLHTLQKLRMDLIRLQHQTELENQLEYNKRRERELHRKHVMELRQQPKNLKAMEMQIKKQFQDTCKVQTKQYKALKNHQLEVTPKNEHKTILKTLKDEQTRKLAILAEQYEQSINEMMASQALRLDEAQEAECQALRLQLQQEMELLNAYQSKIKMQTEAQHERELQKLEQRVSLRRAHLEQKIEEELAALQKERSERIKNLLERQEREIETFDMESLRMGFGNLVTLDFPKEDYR
As to conditions: at 10 µM.

The target in test [2] is T2, Serine/threonine-protein kinase TBK1 (Homo sapiens) (UniProt Q9UHD2).
T2 sequence (whole entry): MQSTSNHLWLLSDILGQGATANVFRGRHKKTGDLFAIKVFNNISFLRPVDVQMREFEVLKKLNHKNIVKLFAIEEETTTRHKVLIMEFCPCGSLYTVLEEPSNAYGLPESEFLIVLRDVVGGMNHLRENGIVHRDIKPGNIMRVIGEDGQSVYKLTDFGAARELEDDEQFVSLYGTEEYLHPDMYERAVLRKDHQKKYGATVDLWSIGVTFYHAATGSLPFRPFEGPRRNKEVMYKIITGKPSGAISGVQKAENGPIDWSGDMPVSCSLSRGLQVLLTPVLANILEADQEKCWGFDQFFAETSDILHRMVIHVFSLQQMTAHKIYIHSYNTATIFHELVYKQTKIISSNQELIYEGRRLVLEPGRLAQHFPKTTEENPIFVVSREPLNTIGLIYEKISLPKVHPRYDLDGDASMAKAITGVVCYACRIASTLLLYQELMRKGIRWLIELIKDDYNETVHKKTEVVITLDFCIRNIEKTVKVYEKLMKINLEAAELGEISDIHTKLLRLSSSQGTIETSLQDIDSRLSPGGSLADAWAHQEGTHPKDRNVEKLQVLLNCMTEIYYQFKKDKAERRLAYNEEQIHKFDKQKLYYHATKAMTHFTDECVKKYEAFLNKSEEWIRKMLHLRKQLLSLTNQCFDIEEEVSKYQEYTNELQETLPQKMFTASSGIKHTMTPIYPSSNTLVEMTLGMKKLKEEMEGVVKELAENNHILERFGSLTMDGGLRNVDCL
As to conditions: at 1 µM.

The target of test [3] is T2, Serine/threonine-protein kinase TBK1 (Homo sapiens). To be noted: at 10 µM.
In test [4] the target is T3, TGF-beta receptor type-1 (Homo sapiens) (UniProt P36897).
T3 sequence (whole entry): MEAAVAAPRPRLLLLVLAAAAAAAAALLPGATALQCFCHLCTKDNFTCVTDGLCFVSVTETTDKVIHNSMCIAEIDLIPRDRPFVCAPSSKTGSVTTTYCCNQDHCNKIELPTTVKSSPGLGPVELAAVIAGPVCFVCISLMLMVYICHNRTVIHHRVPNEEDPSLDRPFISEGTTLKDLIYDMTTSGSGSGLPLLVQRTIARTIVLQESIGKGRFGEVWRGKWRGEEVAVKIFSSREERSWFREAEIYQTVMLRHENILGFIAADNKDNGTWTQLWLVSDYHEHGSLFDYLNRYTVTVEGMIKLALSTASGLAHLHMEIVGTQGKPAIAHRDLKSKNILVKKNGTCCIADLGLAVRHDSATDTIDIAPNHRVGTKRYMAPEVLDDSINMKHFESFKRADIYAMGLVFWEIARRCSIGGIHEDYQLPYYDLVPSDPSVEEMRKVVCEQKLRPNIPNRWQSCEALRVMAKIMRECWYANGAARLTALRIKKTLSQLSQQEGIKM
As to conditions: at 1 µM.

Test [5] addresses T3, TGF-beta receptor type-1 (Homo sapiens). As to conditions: at 10 µM.
Test [6] concerns the target T4, Inhibitor of nuclear factor kappa-B kinase subunit alpha (Homo sapiens) (UniProt O15111).
T4 sequence (whole entry): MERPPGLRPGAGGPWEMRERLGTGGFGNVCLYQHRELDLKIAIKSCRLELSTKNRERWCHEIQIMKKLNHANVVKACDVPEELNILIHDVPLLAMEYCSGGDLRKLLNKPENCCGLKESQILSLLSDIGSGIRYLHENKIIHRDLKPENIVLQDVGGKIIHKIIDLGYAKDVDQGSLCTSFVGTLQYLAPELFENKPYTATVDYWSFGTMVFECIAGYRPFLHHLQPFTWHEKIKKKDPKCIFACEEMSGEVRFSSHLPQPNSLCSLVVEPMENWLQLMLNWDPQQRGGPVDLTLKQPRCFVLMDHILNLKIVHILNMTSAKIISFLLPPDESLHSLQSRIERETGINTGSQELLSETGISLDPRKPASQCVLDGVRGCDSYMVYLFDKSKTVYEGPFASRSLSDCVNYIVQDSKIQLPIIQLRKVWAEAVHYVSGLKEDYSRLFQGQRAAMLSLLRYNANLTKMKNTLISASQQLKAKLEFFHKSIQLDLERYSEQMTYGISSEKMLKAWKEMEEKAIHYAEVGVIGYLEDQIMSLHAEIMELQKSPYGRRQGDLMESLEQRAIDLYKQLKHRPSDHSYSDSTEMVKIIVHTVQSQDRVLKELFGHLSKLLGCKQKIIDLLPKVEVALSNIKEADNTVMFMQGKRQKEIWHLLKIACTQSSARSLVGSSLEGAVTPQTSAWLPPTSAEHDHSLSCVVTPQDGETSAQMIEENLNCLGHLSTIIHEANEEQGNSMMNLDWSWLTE
To be noted: at 1 µM.

Test [7] addresses T4, Inhibitor of nuclear factor kappa-B kinase subunit alpha (Homo sapiens). To be noted: at 10 µM.
The target in test [8] is T5, Inhibitor of nuclear factor kappa-B kinase subunit beta (Homo sapiens) (UniProt O14920).
T5 sequence (whole entry): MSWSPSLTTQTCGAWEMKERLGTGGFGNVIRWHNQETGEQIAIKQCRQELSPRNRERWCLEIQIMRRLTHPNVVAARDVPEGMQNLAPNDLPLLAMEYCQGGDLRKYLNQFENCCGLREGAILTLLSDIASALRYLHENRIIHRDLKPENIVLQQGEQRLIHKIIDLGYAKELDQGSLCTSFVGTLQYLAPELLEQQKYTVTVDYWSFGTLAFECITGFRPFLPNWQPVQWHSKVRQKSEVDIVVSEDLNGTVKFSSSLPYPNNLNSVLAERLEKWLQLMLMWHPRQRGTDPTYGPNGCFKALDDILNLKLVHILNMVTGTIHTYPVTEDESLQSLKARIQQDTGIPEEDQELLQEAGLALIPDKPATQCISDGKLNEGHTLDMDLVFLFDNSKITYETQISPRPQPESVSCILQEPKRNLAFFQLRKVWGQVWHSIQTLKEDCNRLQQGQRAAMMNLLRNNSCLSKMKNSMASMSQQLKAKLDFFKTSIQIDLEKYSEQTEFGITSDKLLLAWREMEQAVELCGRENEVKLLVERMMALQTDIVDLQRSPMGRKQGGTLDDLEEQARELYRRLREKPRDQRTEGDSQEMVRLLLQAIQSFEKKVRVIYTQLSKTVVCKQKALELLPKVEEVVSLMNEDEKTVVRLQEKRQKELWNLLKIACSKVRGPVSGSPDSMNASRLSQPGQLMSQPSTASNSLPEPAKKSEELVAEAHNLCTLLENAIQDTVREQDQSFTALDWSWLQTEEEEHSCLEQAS
To be noted: at 1 µM.

In test [9] the target is T5, Inhibitor of nuclear factor kappa-B kinase subunit beta (Homo sapiens). As to conditions: at 10 µM.

Consider `O=C(c1cc2cc(O)ccc2[nH]1)c1cc2cc(O)ccc2[nH]1`, for which the residual activity (commonly the signal under treatment as a percentage of the control signal) in [1] was determined as 22%; in test [2] it was 16%; in test [3] it was 2%; in test [4] it was 79%; in test [5], 80%; in test [6], 109%. Besides, the residual activity in test [7] amounted to 77%; in test [8] it was 70%; in [9] it was 34%.

Values taken from ChEMBL document CHEMBL2218924, “A broad activity screen in support of a chemogenomic map for kinase signalling research and drug discovery” (Biochem J, 2013).
